Assay outcomes deposited in PubChem BioAssay by several laboratories.
NALP1 inh = inhibitors of NALP1 inflammasome in yeast; S. cerevisiae NALP1/ASC/caspase-1 growth, X-gal OD620, 72 h; inhibition, % at 10 µM; hit rate 0.61% among 280,000; in the data active = inhibition mostly above about 24%, no sharp cut-off; inactive = mostly below about 32%
dFosB act = enhances mouse delta FosB homodimer DNA binding; hit rate 0.99% among 340,000; activation, % at 25 µM; purified delta FosB, TAMRA-CDK5 oligo fluorescence polarization; percent of positive-control signal above neutral wells; P13346;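 active = mean activation above about 17%, with every replicate also reaching it, limit read from the data, passing the limit was not always enough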
Target sequence (P13346 whole entry, looked up): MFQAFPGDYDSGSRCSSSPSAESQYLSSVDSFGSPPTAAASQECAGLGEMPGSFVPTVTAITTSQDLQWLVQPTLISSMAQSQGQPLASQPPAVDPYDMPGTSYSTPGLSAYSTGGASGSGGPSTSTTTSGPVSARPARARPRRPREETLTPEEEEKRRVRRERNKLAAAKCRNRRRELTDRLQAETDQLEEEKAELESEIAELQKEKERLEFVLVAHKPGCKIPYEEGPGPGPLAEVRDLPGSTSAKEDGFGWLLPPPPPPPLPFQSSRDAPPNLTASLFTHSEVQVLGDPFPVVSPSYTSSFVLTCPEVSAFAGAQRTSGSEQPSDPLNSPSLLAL
Yeast superoxide = lowers age-related superoxide in aged yeast cells. S. cerevisiae aged cells, superoxide DHE fluorescence; hits give low values. AID 2690. superoxide response (% of plate mean), % at 10 µM. hit rate 0.18% among 330,000;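 active = superoxide response under a set limit, about three screen SD below normal, cut at about 65% in these data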;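 also: yeast aged for seven days with compound at 30 °C before DHE staining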
GRIN3A LBD mod = NR3A (human) ligand-binding domain modulation. NR3A LBD differential scanning fluorimetry, Tm shift; 0% = protein alone, 100% = glycine-bound protein. Tm shift relative to glycine control, % at 25 µM. hit rate 2.5% among 340,000. AID 1259313;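 active = melting temperature shift of at least 10% of the positive control shift, at one fixed dose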
UBC13 inh = human UBC13 polyubiquitination inhibition; inhibition, % at 20 µM; P61088; hit rate 0.47% among 330,000; UBC13 polyubiquitin chain formation, TR-FRET; in the data active = inhibition above about 45%, passing the limit was not always enough
Target sequence (P61088 whole entry, looked up): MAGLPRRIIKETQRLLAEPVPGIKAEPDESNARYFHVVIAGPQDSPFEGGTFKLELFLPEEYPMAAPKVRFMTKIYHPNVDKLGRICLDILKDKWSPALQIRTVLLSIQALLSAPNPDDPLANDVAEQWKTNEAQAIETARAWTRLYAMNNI
A number is an active result. This is a sample that favours compounds with a hit; in the whole collection about 4.3% have one here.

What do the screens show for `O=C(c1ccc(S(=O)(=O)c2ccccc2Cl)c([N+](=O)[O-])c1)N1CCCCCC1`?
NALP1 inh: inactive; dFosB act: inactive; Yeast superoxide: inactive; GRIN3A LBD mod: 12; UBC13 inh: inactive

How did CCOC(=O)C1CCN(C(=O)C2CCN(c3ncnc4c3nc3n4CCCCC3)CC2)CC1 do in these assays?
NALP1 inh: inactive; dFosB act: inactive; Yeast superoxide: inactive; GRIN3A LBD mod: inactive; UBC13 inh: inactive

Results for Cc1ccc(-c2cc(C(=O)N/N=C/c3c[nH]c4ccccc34)[nH]n2)cc1 ?
NALP1 inh: inactive; dFosB act: inactive; GRIN3A LBD mod: 27

How did NNC(=O)c1ccc(Cn2cc(Cl)cn2)cc1 do in these assays?
NALP1 inh: inactive; dFosB act: inactive; Yeast superoxide: inactive; GRIN3A LBD mod: inactive; UBC13 inh: inactive

How did O=C(N/N=C/c1c[nH]c2ccccc12)c1ccn[nH]1 do in these assays?
NALP1 inh: inactive; dFosB act: inactive; Yeast superoxide: inactive; GRIN3A LBD mod: 11; UBC13 inh: inactive

What do the screens show for `CCCCNC(=O)c1cn(CC(C)C)c(=O)c2c1c1ccccc1n2C`?
NALP1 inh: inactive; dFosB act: inactive; Yeast superoxide: inactive; GRIN3A LBD mod: inactive; UBC13 inh: inactive

How did CCN1CCCC1CN(Cc1cc2ccc(C)cc2[nH]c1=O)C(=S)Nc1ccccc1C(=O)OC (stereo unspecified) do in these assays?
NALP1 inh: 37; dFosB act: inactive; Yeast superoxide: inactive; GRIN3A LBD mod: inactive; UBC13 inh: inactive

What do the screens show for `COc1ccc(C(=O)O/N=C(\N)c2ccc(Cl)cc2)cc1`?
NALP1 inh: inactive; dFosB act: inactive; Yeast superoxide: inactive; GRIN3A LBD mod: 20.5; UBC13 inh: inactive

What do the screens show for `C=CCN(C(=O)Nc1ccc(Cl)cc1)C1CC(=O)N(c2ccc(OC)cc2)C1=O` (stereo unspecified)?
dFosB act: inactive; Yeast superoxide: inactive; GRIN3A LBD mod: inactive; UBC13 inh: inactive

Results for Cc1cc(C)n2nc(C(=O)N3CCCC(Nc4ccc(F)c(F)c4)C3)cc2n1 (stereo unspecified) ?
NALP1 inh: inactive; dFosB act: inactive; Yeast superoxide: inactive; GRIN3A LBD mod: inactive; UBC13 inh: inactive

Results for C=CCN1C=CC(=O)[C@@H](OC(=O)Nc2ccc(Br)cc2)[C@H]1c1ccccc1Br ?
dFosB act: inactive; GRIN3A LBD mod: inactive

How did Cc1c(CC(=O)Nc2ccc(Cl)cc2)sc2ccc(Cl)cc12 do in these assays?
dFosB act: inactive; Yeast superoxide: inactive; GRIN3A LBD mod: 28; UBC13 inh: inactive

Results for O=C(NCc1ccc2c(c1)OCO2)c1cc2n(n1)C(C(F)(F)F)CC(c1ccc3c(c1)OCO3)N2 (stereo unspecified) ?
NALP1 inh: inactive; dFosB act: 21; Yeast superoxide: inactive; GRIN3A LBD mod: inactive; UBC13 inh: inactive

Results for O=C(Nc1cc(Cl)ccc1O)c1cc2n(n1)C(C(F)(F)F)CC(c1ccc3c(c1)OCO3)N2 (stereo unspecified) ?
NALP1 inh: inactive; dFosB act: inactive; Yeast superoxide: inactive; GRIN3A LBD mod: 23; UBC13 inh: inactive

Results for CCOC(=O)C1CCN(C(=S)NC2CC3C=CC2C3)CC1 (stereo unspecified) ?
NALP1 inh: inactive; dFosB act: inactive; Yeast superoxide: inactive; GRIN3A LBD mod: inactive; UBC13 inh: inactive

How did Cc1cc(C)n2nc(C(=O)N/N=C/c3ccc(Cl)cc3)nc2n1 do in these assays?
NALP1 inh: inactive; dFosB act: inactive; Yeast superoxide: inactive; GRIN3A LBD mod: inactive; UBC13 inh: inactive

What do the screens show for `COc1ccc(C(=O)NNC(=O)c2ccc(C)cc2)cc1S(=O)(=O)N1CCCC1`?
NALP1 inh: inactive; dFosB act: inactive; Yeast superoxide: inactive; GRIN3A LBD mod: inactive; UBC13 inh: inactive

How did COc1ccc(NS(=O)(=O)c2ccc(S(=O)(=O)N3CCCC3)cc2)cc1Cl do in these assays?
NALP1 inh: inactive; dFosB act: inactive; Yeast superoxide: inactive; GRIN3A LBD mod: inactive; UBC13 inh: inactive

What do the screens show for `O=c1c(OC2OC(CO)C(O)C(O)C2O)c(-c2ccc(O)c(O)c2)oc2cc(O)cc(O)c12` (stereo unspecified)?
NALP1 inh: inactive; dFosB act: inactive; GRIN3A LBD mod: inactive; UBC13 inh: inactive

Results for CC(C)[C@@H](C(=O)NC1CCN(Cc2ccccc2)CC1)N1C(=O)N2CCc3c([nH]c4ccccc34)[C@@]2(C)C1=O ?
NALP1 inh: inactive; dFosB act: inactive; Yeast superoxide: inactive; GRIN3A LBD mod: 36.9; UBC13 inh: inactive

Results for COc1cc(/C=C2\SC(=Nc3ccc(O)cc3)NC2=O)cc(OC)c1O ?
NALP1 inh: inactive; dFosB act: inactive; Yeast superoxide: inactive; GRIN3A LBD mod: 13; UBC13 inh: inactive

How did COc1ccccc1Oc1ccc2c(c1)C(=O)N(CC1CCCO1)C2=O (stereo unspecified) do in these assays?
NALP1 inh: inactive; dFosB act: inactive; Yeast superoxide: inactive; GRIN3A LBD mod: 12; UBC13 inh: inactive

How did Cc1cc([N+](=O)[O-])nn1CC(=O)Nc1sc2c(c1C(N)=O)CCCC2 do in these assays?
NALP1 inh: inactive; dFosB act: inactive; Yeast superoxide: inactive; GRIN3A LBD mod: inactive; UBC13 inh: inactive

What do the screens show for `O=C(Nc1nc2ccccc2s1)c1ccc(Cl)s1`?
NALP1 inh: inactive; dFosB act: inactive; Yeast superoxide: inactive; GRIN3A LBD mod: 21; UBC13 inh: inactive

How did CC(C)NC(=O)N(C)C[C@H]1Oc2ccc(NC(=O)Nc3ccc(C(F)(F)F)cc3)cc2C(=O)N([C@H](C)CO)C[C@@H]1C do in these assays?
dFosB act: inactive; Yeast superoxide: inactive; GRIN3A LBD mod: inactive; UBC13 inh: inactive

How did S=C(NCCN1CCOCC1)NC1CCCC1 do in these assays?
NALP1 inh: inactive; dFosB act: inactive; Yeast superoxide: inactive; GRIN3A LBD mod: inactive; UBC13 inh: inactive

How did O=C1CC2(CCCC2)Oc2ccc(F)cc21 do in these assays?
dFosB act: inactive; Yeast superoxide: inactive; GRIN3A LBD mod: inactive; UBC13 inh: inactive

How did CCOC(=O)c1[nH]c2ccc(OC)cc2c1NC(=S)N1CCN(c2cccc(Cl)c2)CC1 do in these assays?
NALP1 inh: inactive; dFosB act: inactive; Yeast superoxide: inactive; GRIN3A LBD mod: 13.3; UBC13 inh: inactive

How did Cc1ccc(NC(=O)c2cc(S(=O)(=O)NCCc3ccccc3)ccc2F)cc1Cl do in these assays?
NALP1 inh: inactive; dFosB act: inactive; Yeast superoxide: inactive; GRIN3A LBD mod: 24; UBC13 inh: inactive

Results for COc1ccccc1NOC(=O)CCOc1ccccc1 ?
dFosB act: inactive; GRIN3A LBD mod: inactive

How did Cc1ccc(NC2Sc3ccccc3NC2=O)cc1 (stereo unspecified) do in these assays?
NALP1 inh: inactive; dFosB act: inactive; Yeast superoxide: inactive; GRIN3A LBD mod: 13; UBC13 inh: inactive

Results for C=CCn1c(SCC(=O)Nc2ccc(F)cc2)nc2cc(C(=O)O)ccc2c1=O ?
NALP1 inh: inactive; dFosB act: inactive; Yeast superoxide: inactive; GRIN3A LBD mod: 14.6; UBC13 inh: inactive

How did C=CCn1c(-c2ccccc2)nc2nc3ccccc3nc21 do in these assays?
NALP1 inh: inactive; dFosB act: inactive; Yeast superoxide: inactive; GRIN3A LBD mod: inactive; UBC13 inh: inactive

How did Cc1nnc(SCC(=O)Nc2sc3c(c2C(=O)c2ccccc2)CCCC3)s1 do in these assays?
dFosB act: inactive; Yeast superoxide: inactive; GRIN3A LBD mod: 10; UBC13 inh: inactive
